The results in this text go back to PubChem BioAssay (NCATS).

Molecules are shown by their SMILES. Records with an inconclusive call do not appear. A number with no mark means an inactive call. The source made the active and inactive calls. The call rests on the fitted dose curve; in most records, active means well fitted inhibition curve with a large enough effect; inconclusive means small, poorly fitted or top-dose-only effect; inactive means flat fitted curve, though single readings scatter.
Potency means the concentration at half of the fitted maximal effect.

One assay relates to GB4. The assay can be described thus: qHTS profiling for inhibitors of Plasmodium falciparum proliferation (AID 504749). Further: nearly all actives have a fitted effect of over 60% in size.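 On activity, negative = inhibition: 0% = DMSO vehicle and full inhibition = artemisinin control.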 The settings on record: P. falciparum in erythrocytes, SYBR Green DNA, 72 h; series mostly up to 28.7 µM; activity, negative = inhibition: at the top concentration. The method in brief: (§1)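 Quantitative HTS: compounds pinned into medium, infected erythrocytes added (0.3% parasitemia, 2.5% hematocrit), 72 h culture at 37 C under 5% CO2. Saponin/Triton lysis with SYBR Green I, overnight RT, then fluorescence read.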
In general terms: In qHTS, concentration-response curves come from the screen itself.
As for `NC[C@H](O)c1ccc(O)c(O)c1`, the “activity, negative = inhibition” value was -14.9%.
Take `CCOC(=O)N1CCC(=C2c3ccc(Cl)cc3CCc3cccnc32)CC1`: the Potency was 12 µM (active).
On the same count and under the same terms, under `CCOC(=O)C1=C[C@@]2(CC)CCCN3CCc4c(n1c1ccccc41)[C@H]32` stands 7.57 µM (active).
As for `N[C@@H]1CONC1=O`, the “activity, negative = inhibition” value is -13.9%.
The same measure, in the same setting: the same measure for `Nc1nc2c(ncn2COCCO)c(=O)[nH]1`: -0.365% [at 12.8 µM]; for `Cc1ccc(N(CC2=NCCN2)c2cccc(O)c2)cc1`: -12.2%.
Still for that read-out and setting: under `N#Cc1ccc(C(c2ccc(C#N)cc2)n2cncn2)cc1` stands -9.21% [at 12.8 µM].
Take `CC(C)C[C@H](NC(=O)[C@@H](O)[C@H](N)Cc1ccccc1)C(=O)O`: the Potency was 4.78 µM (active).

The next assay has as its system HB3. Described as above. The settings on record: P. falciparum in erythrocytes, SYBR Green DNA, 72 h; series mostly up to 28.7 µM; activity, negative = inhibition: at the top concentration. Summed up: as §1
Turning to `NC[C@H](O)c1ccc(O)c(O)c1`, the “activity, negative = inhibition” value is 5.44%.
The same measure, in the same setting: under `N[C@@H]1CONC1=O` stands -11.7%; under `Nc1nc2c(ncn2COCCO)c(=O)[nH]1`, 1.33% [at 12.8 µM]; under `Cc1ccc(N(CC2=NCCN2)c2cccc(O)c2)cc1`, 7.31%.
Still for that read-out and setting: the same measure for `N#Cc1ccc(C(c2ccc(C#N)cc2)n2cncn2)cc1`: -11.1% [at 12.8 µM]; for `Oc1ccc(C2CNCCc3c2cc(O)c(O)c3Cl)cc1` (stereo not drawn): -23.8%.
Still for that read-out and setting: the same measure for `COc1ccc2nc(S(=O)Cc3ncc(C)c(OC)c3C)[nH]c2c1` (stereo not drawn): -13.5%.

The next assay concerns ICS. The assay is described as above. The note with it: P. falciparum in erythrocytes, SYBR Green DNA, 72 h; series mostly up to 28.7 µM; activity, negative = inhibition: at the top concentration. Summed up: as §1
With `NC[C@H](O)c1ccc(O)c(O)c1`, the “activity, negative = inhibition” value is 3.17%.
Regarding `Cc1oncc1C(=O)Nc1ccc(C(F)(F)F)cc1`, the Potency is 3.16 µM (active).
On the same count and under the same terms, under `CCOC(=O)N1CCC(=C2c3ccc(Cl)cc3CCc3cccnc32)CC1` stands 2.24 µM (active).
On to `N[C@@H]1CONC1=O`, for which the “activity, negative = inhibition” value was -8.92%.
Take `Nc1nc2c(ncn2COCCO)c(=O)[nH]1`: the “activity, negative = inhibition” value is 10.4% [at 12.8 µM].
With `Cc1ccc(N(CC2=NCCN2)c2cccc(O)c2)cc1`, the “activity, negative = inhibition” value is -0.903%.
Same read-out and setting: the same measure for `N#Cc1ccc(C(c2ccc(C#N)cc2)n2cncn2)cc1`: 8.78% [at 12.8 µM].
Regarding `COc1ccc2nc(S(=O)Cc3ncc(C)c(OC)c3C)[nH]c2c1` (stereo not drawn), the Potency was 14.1 µM (active).
On to `CC(C)C[C@H](NC(=O)[C@@H](O)[C@H](N)Cc1ccccc1)C(=O)O`, for which the Potency is 4.47 µM (active).
Take `Cc1cc2c(C(C)C)c(O)c(O)c(C=O)c2c(O)c1-c1c(C)cc2c(C(C)C)c(O)c(O)c(C=O)c2c1O`: the Potency was 5.01 µM (active).

The next assay deals with JCK. The description is as above. The settings on record: P. falciparum in erythrocytes, SYBR Green DNA, 72 h; series mostly up to 28.7 µM; activity, negative = inhibition: at the top concentration. The method in brief: as §1
Take `NC[C@H](O)c1ccc(O)c(O)c1`: the “activity, negative = inhibition” value is -1.65%.
As to `Cc1oncc1C(=O)Nc1ccc(C(F)(F)F)cc1`, the “activity, negative = inhibition” value was 7.98% [at 12.8 µM].
Still for that read-out and setting: under `N[C@@H]1CONC1=O` stands 5.36%; under `Nc1nc2c(ncn2COCCO)c(=O)[nH]1`, -13.2% [at 12.8 µM].
For the compound `Cc1ccc(N(CC2=NCCN2)c2cccc(O)c2)cc1`, the “activity, negative = inhibition” value is -0.826%.
On the same count and under the same terms, under `N#Cc1ccc(C(c2ccc(C#N)cc2)n2cncn2)cc1` stands 20.8% [at 12.8 µM]; under `Oc1ccc(C2CNCCc3c2cc(O)c(O)c3Cl)cc1` (stereo not drawn), -9.8%; under `COc1ccc2nc(S(=O)Cc3ncc(C)c(OC)c3C)[nH]c2c1` (stereo not drawn), -0.46%.
